# Reference: PubChem BioAssay
# Unmarked numbers belong to inactive results. For some of these results: Results with a measured potency or affinity are listed apart. Activity calls are given as the source filed them. Unless noted, the rule behind the calls is not given here.
# Tests used:
# [1] = antimalarial activity against Dd2 strain (AID 2302;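 active = growth inhibition above 50% at the single 2 µM test dose, taken to imply half-maximal potency below 2 µM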;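 note: 0% = DMSO untreated growth and 100% = chloroquine plus artemisinin killed control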); conditions: P. falciparum Dd2 in RBCs, LDH growth readout, 72 h; at 2 µM; active compounds read high
# [2] = HepG2 cytotoxicity, primary screen, cytotoxicity control for P. falciparum antimalarial project, cell-based, ATP luminescence (AID 2303;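 active = inhibition above 50%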;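 note: 0% = DMSO wells and 100% = digitonin-killed cells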); conditions: HepG2 viability, 24-48 h, at 10 µM, active compounds read high
# [3] = target: L-lactate dehydrogenase (Plasmodium falciparum (isolate CDC / Honduras)) (UniProt Q27743); assay: PfLDH activity inhibition – cell lysate, 3D7 strain, counter-screen for P. falciparum growth inhibition project (AID 2304);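 note: 0% = vehicle and 100% = reference inhibitor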; conditions: P. falciparum 3D7 crude extract, LDH APAD/NBT absorbance; at 2 µM; active compounds read high
# [4] = inhibition of 3D7 malaria parasite growth – strain 3D7 (AID 2306);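 note: 0% = DMSO wells and 100% = chloroquine plus artemisinin control wells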; conditions: P. falciparum 3D7 erythrocytic growth, LDH absorbance, 72 h; at 2 µM; active compounds read high
# [5] = target: Calcium-dependent protein kinase 1 (Plasmodium falciparum (isolate 3D7)) (UniProt P62344); assay: PfCDPK1 kinase inhibitors, biochemical, TCAMS library (AID 1159585; cut-off not given, nearly all actives have IC50 up to about 0.98 µM;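 note: inhibitors leave more ATP so luminescence rises with inhibition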); conditions: recombinant PfCDPK1, Kinase-Glo ATP depletion luminescence
# [6] = target: Plasmodium falciparum protein kinase 6 (PK6, PF3D7_1337100) (UniProt Q8IDW1); assay: PfPK6 kinase inhibitors, biochemical, TCAMS library (AID 1159586); conditions: recombinant PfPK6, Kinase-Glo ATP depletion luminescence
# [7] = target: Protein kinase 7 (PK7), Plasmodium falciparum 3D7 (PF3D7_0213400) (UniProt Q7YTF7); assay: inhibition of Plasmodium PK7 catalytic activity – biochemical, TCAMS antimalarial set, Kinase-Glo luminescence (AID 1159587); conditions: recombinant PfPK7, Kinase-Glo ATP depletion luminescence
# [8] = target: Calcium-dependent protein kinase 4 (Plasmodium falciparum (isolate 3D7)) (UniProt Q8IBS5); assay: PfCDPK4 kinase inhibitors, biochemical, TCAMS library (AID 1159588; cut-off not given, nearly all actives have IC50 up to about 0.91 µM); conditions: recombinant PfCDPK4, Kinase-Glo ATP depletion luminescence
# Calcium-dependent protein kinase 4 (Plasmodium falciparum (isolate 3D7)), sequence (Q8IBS5 whole entry, looked up): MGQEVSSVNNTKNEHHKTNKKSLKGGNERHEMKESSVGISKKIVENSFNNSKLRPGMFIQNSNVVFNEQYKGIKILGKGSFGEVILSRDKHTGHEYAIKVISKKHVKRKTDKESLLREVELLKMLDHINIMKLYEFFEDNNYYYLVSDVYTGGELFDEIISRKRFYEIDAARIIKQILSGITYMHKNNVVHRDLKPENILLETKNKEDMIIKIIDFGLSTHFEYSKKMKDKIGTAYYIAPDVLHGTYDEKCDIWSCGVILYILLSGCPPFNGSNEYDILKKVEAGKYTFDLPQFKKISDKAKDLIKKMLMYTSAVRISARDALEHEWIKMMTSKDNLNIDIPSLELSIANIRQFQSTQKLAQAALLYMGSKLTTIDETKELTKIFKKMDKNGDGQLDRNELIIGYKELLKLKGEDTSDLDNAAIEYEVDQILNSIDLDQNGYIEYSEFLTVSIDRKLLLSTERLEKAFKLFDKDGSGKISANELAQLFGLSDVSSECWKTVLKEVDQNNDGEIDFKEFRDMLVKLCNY
# Plasmodium falciparum protein kinase 6 (PK6, PF3D7_1337100), sequence (Q8IDW1 1-305): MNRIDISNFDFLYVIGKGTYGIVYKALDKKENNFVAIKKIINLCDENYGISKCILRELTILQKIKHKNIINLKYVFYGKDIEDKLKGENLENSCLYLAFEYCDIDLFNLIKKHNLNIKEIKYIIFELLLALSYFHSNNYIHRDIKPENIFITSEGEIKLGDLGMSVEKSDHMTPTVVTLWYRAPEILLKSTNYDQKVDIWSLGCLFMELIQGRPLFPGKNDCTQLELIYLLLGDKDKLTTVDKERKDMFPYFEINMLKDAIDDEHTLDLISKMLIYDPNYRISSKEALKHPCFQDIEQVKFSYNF
# Protein kinase 7 (PK7), Plasmodium falciparum 3D7 (PF3D7_0213400), sequence (Q7YTF7 1-343): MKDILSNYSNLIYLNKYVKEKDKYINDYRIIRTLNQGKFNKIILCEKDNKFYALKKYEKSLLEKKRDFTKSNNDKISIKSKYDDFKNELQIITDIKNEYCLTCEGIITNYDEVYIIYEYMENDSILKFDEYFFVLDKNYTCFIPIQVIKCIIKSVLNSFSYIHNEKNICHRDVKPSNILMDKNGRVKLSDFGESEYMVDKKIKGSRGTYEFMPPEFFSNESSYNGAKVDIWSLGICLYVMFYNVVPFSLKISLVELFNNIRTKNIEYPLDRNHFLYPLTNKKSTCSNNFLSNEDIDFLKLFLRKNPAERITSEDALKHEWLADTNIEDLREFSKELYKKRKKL
# L-lactate dehydrogenase (Plasmodium falciparum (isolate CDC / Honduras)), sequence (Q27743 whole entry, looked up): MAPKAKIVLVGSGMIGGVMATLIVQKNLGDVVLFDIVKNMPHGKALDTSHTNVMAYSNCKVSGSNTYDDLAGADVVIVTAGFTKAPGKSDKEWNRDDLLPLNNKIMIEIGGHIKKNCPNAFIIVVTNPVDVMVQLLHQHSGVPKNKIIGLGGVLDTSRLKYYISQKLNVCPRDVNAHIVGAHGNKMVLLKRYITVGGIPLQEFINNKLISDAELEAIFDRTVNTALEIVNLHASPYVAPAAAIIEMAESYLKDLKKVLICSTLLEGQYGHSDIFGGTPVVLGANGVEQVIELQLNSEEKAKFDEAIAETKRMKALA
# Calcium-dependent protein kinase 1 (Plasmodium falciparum (isolate 3D7)), sequence (P62344 whole entry, looked up): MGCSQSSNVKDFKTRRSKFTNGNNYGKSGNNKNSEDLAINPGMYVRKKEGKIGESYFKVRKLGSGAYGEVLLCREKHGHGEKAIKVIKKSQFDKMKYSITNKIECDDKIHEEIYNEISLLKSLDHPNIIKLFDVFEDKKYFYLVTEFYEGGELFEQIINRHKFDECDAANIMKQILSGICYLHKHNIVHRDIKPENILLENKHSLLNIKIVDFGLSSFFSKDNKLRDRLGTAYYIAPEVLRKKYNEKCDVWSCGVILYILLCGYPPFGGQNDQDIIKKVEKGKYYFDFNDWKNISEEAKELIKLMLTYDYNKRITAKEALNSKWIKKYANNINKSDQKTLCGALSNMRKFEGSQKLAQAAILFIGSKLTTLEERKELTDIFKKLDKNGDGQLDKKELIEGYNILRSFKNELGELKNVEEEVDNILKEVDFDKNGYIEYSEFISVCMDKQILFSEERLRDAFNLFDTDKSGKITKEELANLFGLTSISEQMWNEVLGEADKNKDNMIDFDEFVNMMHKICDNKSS
SMILES,growth inhibition [1],inhibition [2],inhibition [3] [%],growth inhibition [4],outcome [5],outcome [6],outcome [7],outcome [8]
O=C(NCc1ccc(Cl)c(Cl)c1)c1cc(CNC2CCNCC2)ccc1O,2%,2%,4,82% (active),inactive,inactive,inactive,inactive
COc1ccccc1C1CCN(C2CCC(NC(=O)c3cc4ccccc4[nH]3)CC2)CC1 (centres undefined),7%,49%,0,88% (active),inactive,inactive,inactive,inactive
NCC1CCCN1Cc1ccc(-c2ccc(-c3nc4ccc(C(F)(F)F)cc4[nH]3)s2)cc1 (centres undefined),97% (active),31%,-3,102% (active),inactive,inactive,inactive,inactive
CCCCCCCCn1c2c(c(=N)c3c1CCC3)CCCC2,100% (active),57% (active),2,101% (active),inactive,inactive,inactive,inactive
Cc1cc(-c2c[nH]c3ncc(-c4cccc5ncccc45)cc23)ccc1C(=O)O,77% (active),31%,-7,99% (active),inactive,inactive,inactive,inactive
CC(=O)Nc1ccc(CN2CCC(NC(=O)c3ccc(-c4cccc(F)c4)s3)CC2)cc1,13%,6%,0,96% (active),inactive,inactive,inactive,inactive
COc1ccc(NC(=O)[C@H](Cc2ccccc2)Nc2cc(C)nc(NCCOc3ccccc3)n2)cc1,25%,11%,3,98% (active),inactive,inactive,inactive,inactive
COc1cc(Cc2cnc(N)nc2N)c2ccsc2c1OC,4%,5%,0,92% (active),inactive,inactive,inactive,inactive
CC(Cc1ccc(NC(=O)COc2ccc(CC(C)NCCc3cccc(Cl)c3)cc2)cc1)NCCc1cccc(Cl)c1 (centres undefined),98% (active),100% (active),4,105% (active),inactive,inactive,inactive,inactive
OC(CNCc1ccccc1)c1cc(OCc2ccccc2)cc(OCc2ccccc2)c1 (centres undefined),76% (active),-14%,3,98% (active),inactive,inactive,inactive,inactive
NC(Cc1ccc(Cl)cc1)=NCCN1CCCCCC1,94% (active),-8%,-2,93% (active),inactive,inactive,inactive,inactive
CC[C@H]1CN(Cc2ccco2)CC[C@H]1CCCc1ccnc2ccc(O)cc12,14%,31%,-1,93% (active),inactive,inactive,inactive,inactive
CCN(CCCN1CCCCC1)c1cc(C)nc(Nc2ccc(C)cc2Cl)n1,25%,44%,1,93% (active),inactive,inactive,inactive,inactive
Cc1cccc2[nH]c(-c3ccc(-c4ccc(NC(=O)C(C)CN(C)C)cc4)s3)nc12 (centres undefined),98% (active),23%,0,100% (active),inactive,inactive,inactive,inactive
CC(C)c1ccc(CN2CCCCC(NC(=O)c3cc(-c4cccc(F)c4)cs3)C2)cc1 (centres undefined),13%,6%,1,94% (active),inactive,inactive,inactive,inactive
O=S(=O)(NCCN1CCCC1)c1ccc(-c2ccc(CNC3Cc4ccccc4C3)cc2)cc1F,75% (active),33%,-1,101% (active),inactive,inactive,inactive,inactive
CC(C)(C)C1CC(=O)C[C@@H]2C(=O)N(C3CCCCC3)C(=O)[C@H]12 (some centres undefined),27%,-2%,-2,97% (active),inactive,inactive,inactive,inactive
Fc1cccc(Nc2nc(NCCc3ccc(Cl)cc3)nc(Nc3cccc(F)c3)n2)c1,30%,-3%,6,93% (active),inactive,inactive,inactive,inactive
O=C(/C=C/c1ccc(Cl)c(Cl)c1)NCCCCCCN1CCCN(C(=O)Nc2ccc(Cl)c(Cl)c2)CC1,8%,25%,-1,100% (active),inactive,inactive,inactive,inactive

SMILES,growth inhibition [1],inhibition [2],inhibition [3] [%],growth inhibition [4],outcome [5],outcome [6],outcome [7],outcome [8]
CC1(C)N=C(N)N=C(N)N1OCCOc1ccc(Cc2ccccc2)cc1,26%,62% (active),3,94% (active),inactive,inactive,inactive,inactive
COc1cc(CNC[C@@H](O)[C@H](Cc2ccccc2)NC(=O)c2cc(C3CCCC3)cc(N3CCCS3(=O)=O)c2)cc(OC)c1,94% (active),31%,2,95% (active),inactive,inactive,inactive,inactive
CCCCN1CCN(CCCNc2c3ccccc3nc3ccccc23)CC1,70% (active),26%,-7,101% (active),inactive,inactive,inactive,inactive
Nc1n[nH]c(-c2ccccc2Nc2ccnc3cc(-c4nccs4)ccc23)n1,94% (active),98% (active),-2,100% (active),inactive,inactive,inactive,inactive
O=C(NCCN1CCCCC1)c1cc2cc(-c3ccccc3)ccc2n1S(=O)(=O)c1ccccc1,-1%,15%,2,90% (active),inactive,inactive,inactive,inactive
COc1cc(F)c2ncc(Cl)c(CCN3CCC(NCc4ccc5c(c4)OCCO5)CC3)c2c1,92% (active),35%,-7,97% (active),inactive,inactive,inactive,inactive
O=C(Nc1cccc(-c2nc3ccccc3[nH]2)c1)c1cccc(NC(=O)c2ccco2)c1,45%,9%,0,91% (active),inactive,inactive,inactive,inactive
Cc1cccc2[nH]c(-c3cccc(-c4ccc(NC(=O)c5ccoc5)cc4)c3)nc12,56% (active),65% (active),-5,99% (active),inactive,inactive,inactive,inactive
O=S(=O)(Nc1cccc(CCN2CCCCC2CCN2CCCC2)c1)c1cccc2ccccc12 (centres undefined),6%,23%,3,97% (active),inactive,inactive,inactive,inactive
CC(=O)Nc1cccc(-c2cnc(N)c3cc(-c4ccc5c(c4)OCO5)ccc23)c1,93% (active),100% (active),-4,99% (active),inactive,inactive,inactive,inactive
Cc1cc(N2CC=CCC2)nc(/N=C(\N)Nc2ccc(Cl)cc2)n1,78% (active),-2%,-8,100% (active),inactive,inactive,inactive,inactive
COc1nc2c(CCN3CC[C@H](NCc4ccc5c(c4)NC(=O)CO5)[C@H](O)C3)c(Cl)cnc2cc1F,22%,21%,-3,90% (active),inactive,inactive,inactive,inactive
Cc1cc(OCCCN2CCC(NS(=O)(=O)c3ccc(Cl)c(Cl)c3)CC2)c2ccccc2n1,35%,11%,1,96% (active),inactive,inactive,inactive,inactive
CN1CCCN(Cc2cccc(-c3ccc(NS(=O)(=O)c4cccc5cccnc45)cc3)c2)CC1,87% (active),44%,2,100% (active),inactive,inactive,inactive,inactive
COc1ccccc1CNC(=O)CCn1c(=O)[nH]c2ccsc2c1=O,75% (active),-5%,-7,85% (active),inactive,inactive,inactive,inactive
CC(C)(C)c1ccccc1SC1=C(O)CC2(CCNCC2)OC1=O,-4%,0%,2,99% (active),inactive,inactive,inactive,inactive
CN(C)CCNc1nccc(N2CCc3ncnc(Nc4ccc(OCc5cccc(F)c5)c(Cl)c4)c3C2)n1,97% (active),65% (active),6,100% (active),inactive,inactive,inactive,inactive
COc1ccc(C2CC(=O)C3=C(C2)NC(C)=C(C(=O)OC(C)C)C3c2ccccc2F)cc1OC (centres undefined),99% (active),14%,0,100% (active),inactive,inactive,inactive,inactive
COc1ccc(CCN(C)CCc2ccc(NC(=O)c3cccc4c(=O)c5ccccc5sc34)cc2)cc1,33%,24%,-2,95% (active),inactive,inactive,inactive,inactive
